The list is not random: actives were taken first. Their share in the collection is about 1.2%.
eIF4E-4G inh: eIF4E–eIF4G protein interaction inhibitors, primary screen, biochemical, uHTS, TR-FRET, eIF4GI fragment; TR-FRET eIF4E-eIF4GI(517-606) binding, 2 h; inhibition, % at 21.7 µM; Eukaryotic translation initiation factor 4E (Mus musculus) + Eukaryotic translation …; 220,000 tested, 0.37% active;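 active means inhibition above about 30%, limit read from the data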;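 further: 0% = full FRET control wells and 100% = background wells lacking eIF4GI fragment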
TNF death inh: inhibitors of TNF-alpha triggered necroptosis, primary screen, cell-based, Jurkat FADD-/-, single concentration; Jurkat FADD-/- TNF necroptosis rescue, ATP luminescence, 24 h; 0 = TNF only, 100 = no-TNF cells; activation (protection from cell death), % at 10 µM; 220,000 tested, 0.068% active; AID 463075, 2010;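 active means activation, meaning protection from cell death, of at least 50% relative to plate controls; inactive means activation below 50%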;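 further: necroptosis triggered by 40 ng/mL TNF-alpha added together with compound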
EBV gp42 block: Epstein-Barr virus gp42 inhibitors, primary screen, biochemical, uHTS, fluorescence polarization; Glycoprotein 42 (Epstein-Barr virus (strain AG876)), Q1HVG2; 220,000 tested, 0.42% active; AID 1085, 2008; inhibition, % (tested at 21.74 µM); Fluorescence polarization binding assay, mP read-out; in the data active means inhibition above about 50%
Target sequence (Q1HVG2 whole entry, looked up): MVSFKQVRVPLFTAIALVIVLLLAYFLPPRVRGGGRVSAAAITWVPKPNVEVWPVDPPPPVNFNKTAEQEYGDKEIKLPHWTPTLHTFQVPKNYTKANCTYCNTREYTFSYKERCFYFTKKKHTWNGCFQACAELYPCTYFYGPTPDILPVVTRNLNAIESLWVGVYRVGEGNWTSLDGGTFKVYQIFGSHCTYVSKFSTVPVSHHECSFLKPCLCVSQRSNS
zVAD death inh: inhibitors of zVAD-triggered necroptosis, primary screen, L929 cells. L929 zVAD necroptosis rescue, ATP luminescence, 24 h; with zVAD 60 µM. 220,000 tested, 0.38% active. viability rescue, % at 10 µM;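 active means activation, scaled between plate controls, above about 75%, limit read from the data; inactive means activation under that limit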;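 further: 0% = zVAD with DMSO and 100% = DMSO alone without zVAD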
* = called active by the depositor; + = active, no number; [ ] = dose if it differs, or a comment.

SMILES	eIF4E-4G inh	TNF death inh	EBV gp42 block	zVAD death inh
CC1CCN(CC(CS(=O)(=O)c2ccc([N+](=O)[O-])cc2)N2CCC(C)CC2)CC1 (stereo unspecified)	2.7	-30.1	-17.8	35.0
Oc1ccc(-c2[nH]ncc2-c2cccc3cccnc23)c(O)c1	92.2*	-8.9	-9.4	-0.2
Cc1cccc(-n2c(SCc3cc(=O)n4ccsc4n3)nc3ccccc32)c1	1.2	-1.5	77.9*	0.5
COc1ccc(NC(=O)C(OC)c2ccccc2)cc1Cl (stereo unspecified)	0.1	50.3*	-9.6	3.2
COc1ccc(C2=CC(c3ccco3)n3ncnc3N2)cc1 (stereo unspecified)	0.4	-2.5	87.8*	1.2
O=C(NCc1ccc(-n2cccc2)cc1)c1cccc(F)c1	3.4	1.0	-16.7	3.4
CCN(c1ccccc1)S(=O)(=O)c1ccc(C(=O)NCCCn2ccnc2)cc1	-5.5	0.2	-11.9	1.1
COc1ccc2c3c(cccc13)C(=O)N(O)C2=O	-0.8	3.5	75.4*	24.8
COc1ccc(C2=CSC3=NCCN23)cc1F	38.2*[fluorescence artefact?]	0.5	-11.3	-0.3
Cc1ccc2c(c1)C1CN(C)CCC1N2C(=O)c1cccc(S(=O)(=O)N(C)C)c1 (stereo unspecified)	-0.3	0.5	-16.3	-0.1
CC(C)(CCl)C(=O)Nc1ccc(OC(F)(F)F)cc1	-2.8	2.6	61.1*	-0.3
CCCNc1c(F)c(F)c2c(C)c3ccccc3nc2c1F	-1.3	-6.9	133.9*	0.3
O=C(c1ccc(-c2ccccc2)cc1)N1CCN(c2ccccn2)CC1	-2.8	-0.5	-14.9	2.8
O=C(O)C[C@@H]1C(=O)O[C@@H]2C(COC(=O)c3cc(O)c(O)c(O)c3)O[C@@H](OC(=O)c3cc(O)c(O)c(O)c3)[C@@H](OC(=O)c3cc(O)c(O)c4c3[C@H]1[C@H](O)C(=O)O4)[C@H]2OC(=O)c1cc(O)c(O)c(O)c1 (stereo partly specified)	38.4*	0.8	23.9	0.8
CC(=O)O[C@@H]1[C@@H](OC(C)=O)[C@H](n2ccc3cc([N+](=O)[O-])ccc32)OC[C@@H]1OC(C)=O	-6.4	-2.0	-7.3	-0.1
CC1=NN(c2ccccc2)C(=O)/C1=C\C=C\c1ccccc1	0.7	-26.7	-9.8	3.9
O=C1C=C(NCCOC23CC4CC(CC(C4)C2)C3)C2(CCCCC2)O1	-1.7	0.5	1.1	1.9
CCN1C(=O)C2(C(C(=O)c3cc4ccccc4o3)=C(O)C(=O)N2CCCN2CCOCC2)c2ccccc21 (stereo unspecified)	0.7	1.7	4.0	0.2
Clc1nssc1=Nc1ccc(Br)cc1	51.0*	-2.1	-36.6	-0.4
COc1ccc(-n2ncc3c(=O)n(Cc4c(F)cccc4Cl)cnc32)cc1	-0.8	0.7	-7.5	20.8
C/C(=N\NC(N)=S)C1(C)CC2(CC(C)(C)OC2=O)C(=O)O1 (stereo unspecified)	0.7	-0.7	-13.5	-0.3
COC(C(=O)Nc1ccc(S(=O)(=O)N2CCCCC2)cc1)c1ccccc1 (stereo unspecified)	4.2	59.7*	-6.4	-0.3
CC(=O)c1c(C)nc(-c2ccc(Cl)cc2)nc1N=CN(C)C	59.7*	-0.5	-15.3	0.9
C=CCOc1cccc(CNc2cccc(C(=O)O)c2)c1	0.6	0.9	-9.3	0.4
Cc1nc2ccc(NC(=O)Cc3c(F)cccc3Cl)cc2s1	6.9	5.2	-24.1	0.8
SMILES	eIF4E-4G inh	TNF death inh	EBV gp42 block	zVAD death inh
CCCc1cc(=O)[nH]c(SCC(=O)Nc2ccc([N+](=O)[O-])cc2C#N)n1	-2.6	-2.3	1.6	1.2
CCc1cc[n+](-c2nc3ccccc3nc2[N-]S(=O)(=O)c2ccc(Br)s2)cc1	-1.0	-2.7	58.0*	7.0
COc1ccc(CC(=O)Nc2ccc(-c3cn4cccc(C)c4n3)cc2)cc1OC	1.4	-1.8	-2.7	-0.9
Cc1cc(C)c2cc3c(ccn3C3OC[C@H](O)[C@H](O)[C@H]3O)cc2n1 (stereo partly specified)	-17.7	0.2	94.1*	0.0
Cc1nc2oc3ccccc3c(=O)c2c(=O)n1Cc1ccccc1	4.5	60.1*	-26.8	2.9
C=CCc1cccc(C=Nc2cc(Br)ccc2O)c1O	11.7	1.6	101.5*	1.4

Screens as filed in PubChem BioAssay.
